Laboratory results: PubChem BioAssay (Tox21)
Values joined by “and” are separate entries in the source; they are usually repeats but may differ in a detail not shown here. Equal values may be shown once. Results filed as inconclusive are left out. Where a structure was tested more than once in an assay, its records may differ in their call. Active and inactive are the calls of the source. Unless noted, calls follow the shape of the dose curve; as a rule, active = well fitted curve in the direction sought with a large enough effect in the repeat runs; inconclusive = weak or mixed curves; inactive = no such curve, though single readings can be large; an effect the other way counts as inactive or inconclusive.

What was measured:
[1] = qHTS assay to identify small molecule agonists of the estrogen receptor alpha (ER-alpha) signaling pathway in the presence of an antagonist - cell viability counter screen (AID 1259386);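 also: series mostly up to about 92 µM; cells exposed to compounds for 22 h at 37 °C before the viability read; nearly all actives have a fitted effect of over 30% in size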
In short: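 VM7Luc4E2, stripped-serum pre-culture 5 d; 24hr plating; +ICI-182,780 10.0nM final; cpds 15 conc, 22hr, 37C/5% CO2; CellTiter-Fluor added at 21hr, fluorescence 1hr later.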

[2] = target: Progesterone receptor (Homo sapiens) (UniProt P06401); assay: qHTS assay to identify small molecule agonists of the progesterone receptor (PR) signaling pathway (AID 1346784; calls by dose curve; also: nearly all actives have a fitted effect of over 30% in size)
Progesterone receptor (Homo sapiens), sequence (P06401 whole entry, looked up): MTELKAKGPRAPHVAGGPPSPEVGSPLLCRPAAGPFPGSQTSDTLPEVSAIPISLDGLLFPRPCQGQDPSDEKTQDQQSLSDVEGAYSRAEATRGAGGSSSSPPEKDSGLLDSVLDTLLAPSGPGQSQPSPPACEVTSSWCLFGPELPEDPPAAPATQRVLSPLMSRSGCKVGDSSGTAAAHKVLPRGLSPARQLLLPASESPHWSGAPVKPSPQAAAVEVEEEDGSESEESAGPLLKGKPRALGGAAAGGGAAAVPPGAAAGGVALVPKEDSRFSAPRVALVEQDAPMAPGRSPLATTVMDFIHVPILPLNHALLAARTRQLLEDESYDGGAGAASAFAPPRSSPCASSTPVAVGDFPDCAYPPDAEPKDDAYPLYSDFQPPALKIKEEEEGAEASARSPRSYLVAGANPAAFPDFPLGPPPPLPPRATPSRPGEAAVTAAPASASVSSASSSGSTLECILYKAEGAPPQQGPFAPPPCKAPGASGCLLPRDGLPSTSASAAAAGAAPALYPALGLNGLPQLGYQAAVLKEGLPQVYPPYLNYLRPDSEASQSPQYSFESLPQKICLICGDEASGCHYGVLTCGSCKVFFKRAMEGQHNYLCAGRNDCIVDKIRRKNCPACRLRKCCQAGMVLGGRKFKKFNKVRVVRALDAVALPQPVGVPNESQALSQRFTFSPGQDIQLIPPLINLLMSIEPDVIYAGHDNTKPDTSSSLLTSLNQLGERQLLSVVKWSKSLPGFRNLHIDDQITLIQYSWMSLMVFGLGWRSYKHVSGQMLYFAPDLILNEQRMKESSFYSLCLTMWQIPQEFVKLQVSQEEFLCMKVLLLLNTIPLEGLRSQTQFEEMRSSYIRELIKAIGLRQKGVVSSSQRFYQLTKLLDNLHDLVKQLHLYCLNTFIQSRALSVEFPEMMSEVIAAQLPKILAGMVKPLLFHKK
In short: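 Agonist qHTS: compounds pinned onto 3,000 PR-UAS-bla HEK 293T cells per well in charcoal-stripped serum medium, 16hr at 37C, then beta-lactamase activity measured by LiveBLAzer FRET fluorescence after 2 hours at room temperature.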

[3] = target: Progesterone receptor (Homo sapiens) (UniProt P06401); assay: qHTS assay to identify small molecule antagonists of the progesterone receptor (PR) signaling pathway (AID 1346795; active = well fitted inhibition curve with a large enough effect in the signal ratio in the repeat runs, not every such curve was filed as active; the % refers to the signal ratio; also: potency is read from the fitted curve at half-maximal effect)
In short: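 Antagonist mode with agonist R5020 at 1 nM final and 16 hr incubation at 37C. Reporter was beta-lactamase driven by UAS in HEK293T (PR-UAS-bla), 2% charcoal-stripped serum; signal from LiveBLAzer FRET substrate, 2 hr at room temperature.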

[4] = qHTS assay to identify small molecule antagonists of the progesterone receptor (PR) signaling pathway - cell viability counter screen (AID 1346798); also: series mostly up to about 92 µM; nearly all actives have a fitted effect of over 50% in size
In short: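 Cytotoxicity read as CellTiter-Glo luminescence (30 min, room temperature) in the same wells as the beta-lactamase readout. HEK293T PR-UAS-bla cells in charcoal-stripped 2% FBS received compound and R5020, then 16 h at 37C, 5% CO2.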

[5] = qHTS assay to identify small molecule agonists of the progesterone receptor (PR) signaling pathway - cell viability counter screen (AID 1346799; calls by dose curve; also: nearly all actives have a fitted effect of over 45% in size)
In short: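 Cytotoxicity measured by CellTiter-Glo luminescence (30 min, RT) in the same wells as the PR beta-lactamase agonist read. Those HEK293T cells had 16 h compound treatment at 37 C in 2% charcoal-stripped FBS medium.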

[6] = qHTS assay to identify small molecule antagonists of the TGF-beta/Smad signaling pathway - cell viability counter screen (AID 1346824); also: nearly all actives have a fitted effect of over 50% in size
In short: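 SBE-bla HEK 293T cells were plated overnight at 37 C, then given compounds in DMSO plus TGF-beta1 (added as 0.25 ng/mL solution) for 5 hr. After the bla read, CellTiter-Glo was added to the same wells and luminescence read after 30 min at room temperature.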

[7] = qHTS assay to identify small molecule agonists of the TGF-beta/Smad signaling pathway - cell viability counter screen (AID 1346829); also: nearly all actives have a fitted effect of over 45% in size; also: potency is read from the fitted curve at half-maximal effect; as to activity change, negative = cytotoxicity: top concentration of the series differs between compounds
In short: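 In parallel with the Smad reporter read, viability of HEK 293T cells stably carrying SBE-bla is quantified by ATP luminescence following 5 hr compound treatment.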

[8] = qHTS assay to identify small molecule agonists of the TGF-beta/Smad signaling pathway (AID 1346859; active = well fitted activation curve with a large enough effect in the signal ratio in the repeat runs, not every such curve was filed as active; the % refers to the signal ratio; also: series mostly up to about 77 µM)
In short: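 Fluorescence (ex 405 nm; em 460 and 530 nm) was read 2 h after LiveBLAzer FRET substrate at RT. The preceding compound treatment of overnight-plated SBE-bla HEK293T cells lasted 5 h at 37 C.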

[9] = target: Thyrotropin-releasing hormone receptor (Homo sapiens) (UniProt P34981); assay: qHTS assay to identify small molecule antagonists of the thyrotropin-releasing hormone receptor (TRHR) signaling pathway (AID 1346877; active = well fitted inhibition curve with a large enough effect in the repeat runs, not every such curve was filed as active; also: series mostly up to about 51 µM)
Thyrotropin-releasing hormone receptor (Homo sapiens), sequence (P34981 whole entry, looked up): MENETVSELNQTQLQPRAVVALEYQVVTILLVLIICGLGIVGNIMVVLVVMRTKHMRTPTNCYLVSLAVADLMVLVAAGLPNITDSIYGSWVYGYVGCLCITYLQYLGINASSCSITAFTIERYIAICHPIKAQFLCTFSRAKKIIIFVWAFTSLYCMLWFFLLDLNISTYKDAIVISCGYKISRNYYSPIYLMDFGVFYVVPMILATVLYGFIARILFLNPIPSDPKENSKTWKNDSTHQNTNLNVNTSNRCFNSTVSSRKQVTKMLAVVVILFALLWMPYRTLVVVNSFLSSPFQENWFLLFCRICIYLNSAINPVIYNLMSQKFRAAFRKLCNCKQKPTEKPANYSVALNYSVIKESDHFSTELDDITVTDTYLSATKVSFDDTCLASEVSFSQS
In short: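 Intracellular calcium fluorescence, read kinetically every second over 3 min, reports TRH-evoked signalling in HEK293 cells carrying TRHR. Test compounds were added 5 min ahead of a 1 nM TRH challenge.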

[10] = target: Thyrotropin-releasing hormone receptor (Homo sapiens) (UniProt P34981); assay: qHTS assay to identify small molecule agonists of the thyrotropin-releasing hormone receptor (TRHR) signaling pathway (AID 1346891; calls by dose curve; also: series mostly up to about 58 µM)
In short: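 Agonist-mode intracellular calcium readout: kinetic fluorescence over 3 min at 1 s intervals after compound addition to TRHR-HEK293 cells (18 h seeded, 2 h dye-loaded at 37 C). Fifteen concentrations, triplicates.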
% is scaled to controls: 0 for no effect and ±100 for the full control effect.

CCCOCC(C)O (configuration not stated)
inactive: Potency [1] | Potency [2] | Potency [3] | Potency [4] | Potency [5] | Potency [6] | Potency [7] | Potency [8] | Potency [9] | outcome [10]

CC(=O)OC[C@H]1O[C@@](COC(C)=O)(O[C@H]2O[C@H](COC(C)=O)[C@@H](OC(C)=O)[C@H](OC(C)=O)[C@H]2OC(C)=O)[C@@H](OC(C)=O)[C@@H]1OC(C)=O
inactive: Potency [1] | Potency [2] | Potency [3] | Potency [4] | Potency [5] | Potency [6] | Potency [7] | Potency [8] | Potency [9] | outcome [10]

OCc1ccc(Cl)cc1Cl
inactive: Potency [1] | Potency [2] | Potency [3] | Potency [4] | Potency [5] | Potency [6] | Potency [7] | Potency [8] | Potency [9] | outcome [10]

COc1ccc([C@@H]2CC(=O)c3c(O)cc(O[C@@H]4O[C@H](CO[C@@H]5O[C@@H](C)[C@H](O)[C@@H](O)[C@H]5O)[C@@H](O)[C@H](O)[C@H]4O)cc3O2)cc1OC
inactive: Potency [1] | Potency [2] | Potency [3] | Potency [4] | Potency [5] | Potency [6] | Potency [7] | Potency [8] | Potency [9] | outcome [10]

CC(=O)CC(=O)N(C)C
inactive: Potency [1] | Potency [2] | Potency [3] | Potency [4] | Potency [5] | Potency [6] | Potency [7] | Potency [8] | Potency [9] | outcome [10]

OB(O)O
inactive: Potency [1] | Potency [2] | Potency [3] | Potency [4] | Potency [5] | Potency [6] | Potency [7] | Potency [8] | Potency [9] | outcome [10]

O=C(NCC1CCCCN1)c1cc(OCC(F)(F)F)ccc1OCC(F)(F)F (configuration not stated)
inactive: Potency [1] | Potency [2] | Potency [3] | Potency [4] | Potency [5] | Potency [6] | Potency [7] | Potency [8] | Potency [9] | outcome [10]

CC(=O)OC(C)(C)C1CC=C(C)CC1 (configuration not stated)
inactive: Potency [1] | Potency [2] | Potency [3] | Potency [4] | Potency [5] | Potency [6] | Potency [7] | Potency [8] | Potency [9] | outcome [10]

CC(C)(C)NC[C@H](O)COc1nsnc1N1CCOCC1
inactive: Potency [1] | Potency [2] | Potency [3] | Potency [4] | Potency [5] | Potency [6] | Potency [7] | Potency [8]

C=CC(=O)NCOCCCC
inactive: Potency [1] | Potency [2] | Potency [3] | Potency [4] | Potency [5] | Potency [6] | Potency [7] | Potency [8] | Potency [9] | outcome [10]

COC(=O)CCCCC(=O)OC
inactive: Potency [1] | Potency [2] | Potency [3] | Potency [4] | Potency [5] | Potency [6] | Potency [7] | Potency [8] | Potency [9] | outcome [10]

CCCCCCCCCCCC(=O)N(C)CC(=O)O
inactive: Potency [1] | Potency [2] | Potency [3] | activity change, negative = cytotoxicity [4] 0.0198% [at 8.39 µM] | Potency [5] | Potency [6] | Potency [7] | Potency [8]

C[n+]1ccn(CCO)c1
inactive: Potency [1] | Potency [2] | Potency [3] | Potency [4] | Potency [5] | Potency [6] | Potency [7] | Potency [8] | Potency [9] | outcome [10]

CCCCCCCCO
inactive: Potency [1] | Potency [2] | Potency [3] | Potency [4] | Potency [5] | Potency [6] | Potency [7] | Potency [8]

CC(CN1c2ccccc2Sc2ccccc21)N(C)C (configuration not stated)
inactive: Potency [1] | Potency [2] | Potency [6] | Potency [7] | Potency [8] | Potency [9] | outcome [10]
active: Potency [3] 61.8 µM and 30.6 µM

O=C1C(N(CO)C(=O)NCO)N(CO)C(=O)N1CO (configuration not stated)
inactive: Potency [1] | Potency [2] | Potency [3] | Potency [6] | Potency [7] | Potency [8] | Potency [9] | outcome [10]

COC(=O)/C=C\C(=O)OC
inactive: Potency [1] | Potency [2] | Potency [3] | Potency [6] | Potency [7] | Potency [8] | Potency [9] | outcome [10]

Cc1cc(C)c(O)c(C)c1
inactive: Potency [1] | Potency [2] | Potency [3] | Potency [5] | Potency [6] | Potency [7] | Potency [8] | Potency [9] | outcome [10]

N[C@@H](Cc1cc(I)c(Oc2ccc(O)c(I)c2)c(I)c1)C(=O)O
inactive: Potency [1] | Potency [2] | Potency [6] | Potency [7] | Potency [8]

O=C1OC(=O)c2c(Cl)c(Cl)c(Cl)c(Cl)c21
inactive: Potency [1] | Potency [2] | Potency [3] | Potency [5] | Potency [6] | Potency [7] | Potency [8] | Potency [9] | outcome [10]

OCC(CO)(CO)CO
inactive: Potency [1] | Potency [2] | Potency [3] | Potency [6] | Potency [7] | Potency [8] | Potency [9] | outcome [10]

CC(COCC(C)OC(=O)c1ccccc1)OC(=O)c1ccccc1 (configuration not stated)
inactive: Potency [1] | Potency [2] | Potency [4] | Potency [6] | Potency [7] | Potency [8] | Potency [9] | outcome [10]

Cc1ccccc1Cl
inactive: Potency [1] | Potency [5] | Potency [6] | Potency [7] | Potency [8]

Cc1cccc(C)c1[N+](=O)[O-]
inactive: Potency [1] | Potency [2] | Potency [3] | Potency [6] | Potency [7] | Potency [8] | Potency [9] | outcome [10]

Nc1cccc(C(F)(F)F)c1
inactive: Potency [1] | Potency [2] | Potency [3] | Potency [5] | Potency [6] | Potency [7] | Potency [8] | Potency [9] | outcome [10]

CO[Si](CCCNCCN)(OC)OC
31.4 µM (active) and inactive: Potency [7]
inactive: Potency [1] | Potency [2] | Potency [3] | Potency [5] | Potency [8] | Potency [9] | outcome [10]
